# Measurements as given in the supplement of paper PMC10849652.
# The full data set covers some 8,800 targets. This sample favours those with a hit. About 0.5% of all pairs of compound and target were hits. Unmarked numbers belong to inactive results.
# Tests used:
# Assay in all cases: log2 fold change, soluble protein after heating vs DMSO (PISA); higher = thermal stabilisation; K562 lysate, 10 uM; active = over 0.2 and 3.5 SD of the protein, either way, in both replicates (recomputed)
# erlotinib = compound: C#Cc1cccc(Nc2ncnc3cc(OCCOC)c(OCCOC)cc23)c1 [erlotinib]
# Outline: (§1)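 Pellets of K562 cells were dounce-homogenised in PBS pH 7.4 with 1 mM MgCl2, and the crude extract was held at 1 mg/mL protein for a 30 min treatment with 10 μM compound. Aliquots were heated for 3 min over 48°C-58°C and pooled before NP-40 was added to 0.5% at 4°C. The supernatant from 21,000xg for 90 min was quantified by TMTpro 16plex LC-MS/MS with channel sums equalised. Values are reported from duplicates as log-two fold change in thermal stability relative to solvent controls.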
# [1] = compound: C/C(=N\NC(=O)C1=CC(=CC=C1)S(=O)(=O)N2CCOCC2)/C3=C(C=CC(=C3)Cl)O
# Outline: as §1
# [2] = compound: C1=CC(=CC=C1C2=NC3=C(N2)C=C(C=C3)C(=O)N)OC4=CC=C(C=C4)Cl
# Outline: as §1
# [3] = compound: C1=CC2=C(C=CC(=C2)/C=C\3/C(=O)NC(=NCC4=CC=CS4)S3)N=C1
# Outline: as §1
# [4] = compound: C1=CC2=NC=CN=C2C=C1/C=C/3\C(=O)NC(=O)S3
# Outline: as §1
# [5] = compound: C1=CC=C(C=C1)C2=NC(=C(N2)C3=CC=NC=C3)C4=CC(=C(C=C4)Cl)O
# Outline: as §1
# [6] = compound: C1=CC=C2C(=C1)C3=NNC4=CC=CC(=C43)C2=O
# Outline: as §1
# [7] = compound: C1CCN(C1)C(=O)NC2=CC=CC(=C2)NC3=NC=C(C(=N3)NCCC4=CN=CN4)Br
# Outline: as §1
# [8] = compound: C1CN(CCC1(CC2=CC=C(C=C2)Cl)N)C3=NC=NC4=C3C=CN4
# Outline: as §1
# IRAK-1-4 Inhibitor I = compound: C1COCCN1CCN2C3=CC=CC=C3N=C2NC(=O)C4=CC(=CC=C4)[N+](=O)[O-] [IRAK-1-4 Inhibitor I]
# Outline: as §1
# ibrutinib = compound: C=CC(=O)N1CCC[C@@H](n2nc(-c3ccc(Oc4ccccc4)cc3)c3c(N)ncnc32)C1 [ibrutinib]
# Outline: as §1
# [9] = compound: CC(=O)c1cnc2ccc(-c3cc(Cl)c(O)c(Cl)c3)nc2c1N[C@H]1CC[C@H](CN(C)C)CC1
# Outline: as §1
# ralimetinib = compound: CC(C)(C)Cn1c(N)nc2ccc(-c3[nH]c(C(C)(C)C)nc3-c3ccc(F)cc3)nc21 [ralimetinib]
# Outline: as §1
# [10] = compound: CC(C)(O)CC(=O)NCCn1ccc2ncnc(Nc3ccc(Oc4cccc(C(F)(F)F)c4)c(Cl)c3)c21
# Outline: as §1
# [11] = compound: CC(C)C1=C2N=C(C=C(N2N=C1)NCC3=CC=CC=C3)NCCCCCCN
# Outline: as §1
# [12] = compound: CC1=C(C(CC(=O)N1)C2=CC=C(C=C2)C(F)(F)F)C(=O)NC3=C(C=C4C(=C3)C=NN4)F
# Outline: as §1
# [13] = compound: CC1=C(C2=C(C=C1)C(=O)C3=CC=CC=C3N2CCCN)C
# Outline: as §1
# [14] = compound: CC1=C(C=C(C=C1)NC(=O)C2=CC(=CC=C2)C(C)(C)C#N)NC3=CC4=C(C=C3)N=CN(C4=O)C
# Outline: as §1
# [15] = compound: CC1=C(C=C(C=C1)NC(=O)C2=CC(=CC=C2)N(C)C)NC(=O)C3=CC=C(C=C3)O
# Outline: as §1
# [16] = compound: CC1=CC=C(C=C1)SC2=C3C=C(SC3=CN=C2)C(=O)N
# Outline: as §1
# UniProt P54852, sequence (P54852 whole entry, looked up): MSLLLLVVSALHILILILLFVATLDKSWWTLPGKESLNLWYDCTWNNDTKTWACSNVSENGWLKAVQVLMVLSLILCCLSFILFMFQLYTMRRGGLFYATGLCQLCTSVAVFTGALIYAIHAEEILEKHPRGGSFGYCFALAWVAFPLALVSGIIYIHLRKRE
# UniProt Q6PIW4, sequence (Q6PIW4 whole entry, looked up): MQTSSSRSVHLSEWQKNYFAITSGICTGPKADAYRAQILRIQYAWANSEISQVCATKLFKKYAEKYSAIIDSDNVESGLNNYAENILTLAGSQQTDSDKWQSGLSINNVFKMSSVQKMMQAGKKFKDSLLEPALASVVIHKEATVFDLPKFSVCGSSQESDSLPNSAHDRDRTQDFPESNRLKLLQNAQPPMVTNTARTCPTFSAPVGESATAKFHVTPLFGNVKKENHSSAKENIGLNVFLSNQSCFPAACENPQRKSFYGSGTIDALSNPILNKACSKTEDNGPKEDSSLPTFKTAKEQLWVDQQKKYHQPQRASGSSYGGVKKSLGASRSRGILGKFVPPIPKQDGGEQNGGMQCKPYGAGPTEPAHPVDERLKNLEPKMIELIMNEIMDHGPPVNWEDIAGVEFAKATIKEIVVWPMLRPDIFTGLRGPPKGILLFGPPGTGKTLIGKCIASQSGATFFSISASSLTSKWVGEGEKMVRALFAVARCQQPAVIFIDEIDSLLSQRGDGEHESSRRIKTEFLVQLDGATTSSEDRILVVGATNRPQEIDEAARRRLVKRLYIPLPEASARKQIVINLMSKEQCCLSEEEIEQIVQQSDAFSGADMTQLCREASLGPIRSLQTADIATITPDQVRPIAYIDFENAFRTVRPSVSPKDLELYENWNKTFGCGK
# UniProt Q9H4H8, sequence (Q9H4H8 whole entry, looked up): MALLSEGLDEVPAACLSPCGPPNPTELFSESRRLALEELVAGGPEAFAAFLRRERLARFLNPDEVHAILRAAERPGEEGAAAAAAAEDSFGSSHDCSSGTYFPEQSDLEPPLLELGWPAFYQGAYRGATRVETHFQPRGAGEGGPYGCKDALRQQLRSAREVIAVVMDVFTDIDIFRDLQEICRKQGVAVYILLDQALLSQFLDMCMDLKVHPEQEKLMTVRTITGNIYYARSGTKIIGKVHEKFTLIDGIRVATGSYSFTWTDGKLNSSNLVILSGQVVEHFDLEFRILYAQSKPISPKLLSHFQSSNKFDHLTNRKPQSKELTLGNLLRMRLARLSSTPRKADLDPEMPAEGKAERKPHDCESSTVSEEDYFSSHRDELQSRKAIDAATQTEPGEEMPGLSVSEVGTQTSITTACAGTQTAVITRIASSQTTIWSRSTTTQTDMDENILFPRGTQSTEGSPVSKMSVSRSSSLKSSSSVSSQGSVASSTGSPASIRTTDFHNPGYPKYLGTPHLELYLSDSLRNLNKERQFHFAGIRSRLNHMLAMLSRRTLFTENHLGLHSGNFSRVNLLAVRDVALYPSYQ
# UniProt Q96L91, sequence (Q96L91 whole entry, looked up): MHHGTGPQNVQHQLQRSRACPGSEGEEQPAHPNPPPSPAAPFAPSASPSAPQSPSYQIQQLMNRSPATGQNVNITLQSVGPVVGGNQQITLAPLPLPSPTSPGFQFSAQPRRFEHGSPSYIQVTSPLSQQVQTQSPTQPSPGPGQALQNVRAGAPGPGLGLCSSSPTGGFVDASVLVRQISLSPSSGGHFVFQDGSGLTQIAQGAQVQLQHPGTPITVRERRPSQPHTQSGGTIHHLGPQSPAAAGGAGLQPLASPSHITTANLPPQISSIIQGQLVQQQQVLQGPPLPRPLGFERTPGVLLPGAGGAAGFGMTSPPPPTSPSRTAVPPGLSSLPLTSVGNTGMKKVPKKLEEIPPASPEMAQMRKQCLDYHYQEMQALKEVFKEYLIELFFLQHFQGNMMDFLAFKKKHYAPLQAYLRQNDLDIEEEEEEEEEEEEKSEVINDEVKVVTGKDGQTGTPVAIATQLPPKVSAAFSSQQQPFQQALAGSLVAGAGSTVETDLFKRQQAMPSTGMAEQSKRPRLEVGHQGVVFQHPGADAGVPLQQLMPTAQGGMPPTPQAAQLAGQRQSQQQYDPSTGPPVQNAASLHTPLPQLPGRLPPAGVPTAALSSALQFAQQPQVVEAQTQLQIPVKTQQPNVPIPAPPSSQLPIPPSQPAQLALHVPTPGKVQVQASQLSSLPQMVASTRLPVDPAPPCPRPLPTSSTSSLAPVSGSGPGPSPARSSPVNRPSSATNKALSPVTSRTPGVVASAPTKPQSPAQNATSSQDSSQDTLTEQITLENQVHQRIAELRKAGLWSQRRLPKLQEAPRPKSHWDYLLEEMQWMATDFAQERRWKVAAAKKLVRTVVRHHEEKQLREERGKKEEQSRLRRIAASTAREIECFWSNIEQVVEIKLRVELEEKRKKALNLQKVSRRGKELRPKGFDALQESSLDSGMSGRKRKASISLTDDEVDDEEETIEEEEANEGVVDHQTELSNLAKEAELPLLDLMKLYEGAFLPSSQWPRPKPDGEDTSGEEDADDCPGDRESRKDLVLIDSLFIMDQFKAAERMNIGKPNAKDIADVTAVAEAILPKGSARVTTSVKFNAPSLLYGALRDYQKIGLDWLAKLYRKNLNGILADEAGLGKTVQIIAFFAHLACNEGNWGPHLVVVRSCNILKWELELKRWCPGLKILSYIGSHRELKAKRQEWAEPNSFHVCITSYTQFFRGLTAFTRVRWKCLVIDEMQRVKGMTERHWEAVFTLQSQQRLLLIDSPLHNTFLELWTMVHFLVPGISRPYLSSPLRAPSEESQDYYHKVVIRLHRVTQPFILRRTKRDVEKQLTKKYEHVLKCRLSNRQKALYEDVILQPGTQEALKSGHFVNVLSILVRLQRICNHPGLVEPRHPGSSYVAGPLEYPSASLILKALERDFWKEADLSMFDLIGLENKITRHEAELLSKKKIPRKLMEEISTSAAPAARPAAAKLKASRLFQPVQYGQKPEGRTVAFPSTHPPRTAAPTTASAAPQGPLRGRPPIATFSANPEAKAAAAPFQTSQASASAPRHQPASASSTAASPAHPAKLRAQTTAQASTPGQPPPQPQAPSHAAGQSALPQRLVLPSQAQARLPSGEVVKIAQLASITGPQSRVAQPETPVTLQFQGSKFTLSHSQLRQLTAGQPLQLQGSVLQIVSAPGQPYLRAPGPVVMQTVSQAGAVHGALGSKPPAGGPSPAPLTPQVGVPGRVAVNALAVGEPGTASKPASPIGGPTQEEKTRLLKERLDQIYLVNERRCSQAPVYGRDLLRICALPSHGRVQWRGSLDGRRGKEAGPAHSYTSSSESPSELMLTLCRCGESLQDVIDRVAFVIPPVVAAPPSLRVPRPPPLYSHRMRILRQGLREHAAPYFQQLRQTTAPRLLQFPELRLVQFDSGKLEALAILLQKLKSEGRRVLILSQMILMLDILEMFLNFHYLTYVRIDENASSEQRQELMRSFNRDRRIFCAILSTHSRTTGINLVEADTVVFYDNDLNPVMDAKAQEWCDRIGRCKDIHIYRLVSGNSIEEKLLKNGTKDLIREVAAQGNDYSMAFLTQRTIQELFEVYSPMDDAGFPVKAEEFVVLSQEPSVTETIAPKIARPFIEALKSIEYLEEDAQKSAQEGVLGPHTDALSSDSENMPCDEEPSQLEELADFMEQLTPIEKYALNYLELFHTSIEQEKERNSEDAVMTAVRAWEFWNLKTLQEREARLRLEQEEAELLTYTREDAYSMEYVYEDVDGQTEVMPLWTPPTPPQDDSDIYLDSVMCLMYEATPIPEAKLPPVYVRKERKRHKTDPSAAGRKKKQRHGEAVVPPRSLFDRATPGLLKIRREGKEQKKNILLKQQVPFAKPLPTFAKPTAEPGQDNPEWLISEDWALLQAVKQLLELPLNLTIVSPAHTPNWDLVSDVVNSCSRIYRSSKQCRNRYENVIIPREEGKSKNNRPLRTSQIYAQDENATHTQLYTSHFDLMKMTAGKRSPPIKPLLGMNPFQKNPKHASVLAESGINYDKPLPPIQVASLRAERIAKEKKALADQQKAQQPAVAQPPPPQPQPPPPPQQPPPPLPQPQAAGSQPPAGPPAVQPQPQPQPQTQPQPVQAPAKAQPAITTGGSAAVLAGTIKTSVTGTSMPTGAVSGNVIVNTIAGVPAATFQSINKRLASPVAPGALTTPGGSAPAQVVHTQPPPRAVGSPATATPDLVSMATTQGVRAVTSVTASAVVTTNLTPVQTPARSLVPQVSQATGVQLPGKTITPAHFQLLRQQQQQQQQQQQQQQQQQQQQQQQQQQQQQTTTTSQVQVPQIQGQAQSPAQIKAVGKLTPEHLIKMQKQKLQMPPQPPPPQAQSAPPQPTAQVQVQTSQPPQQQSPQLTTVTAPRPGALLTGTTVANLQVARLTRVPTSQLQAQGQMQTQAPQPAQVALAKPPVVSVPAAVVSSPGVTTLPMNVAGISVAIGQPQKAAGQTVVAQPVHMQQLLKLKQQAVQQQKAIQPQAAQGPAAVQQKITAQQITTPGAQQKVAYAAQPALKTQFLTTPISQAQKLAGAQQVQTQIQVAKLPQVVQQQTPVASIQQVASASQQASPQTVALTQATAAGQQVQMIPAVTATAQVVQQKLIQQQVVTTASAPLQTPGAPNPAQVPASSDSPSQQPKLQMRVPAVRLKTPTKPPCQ
# UniProt P22830, sequence (P22830 whole entry, looked up): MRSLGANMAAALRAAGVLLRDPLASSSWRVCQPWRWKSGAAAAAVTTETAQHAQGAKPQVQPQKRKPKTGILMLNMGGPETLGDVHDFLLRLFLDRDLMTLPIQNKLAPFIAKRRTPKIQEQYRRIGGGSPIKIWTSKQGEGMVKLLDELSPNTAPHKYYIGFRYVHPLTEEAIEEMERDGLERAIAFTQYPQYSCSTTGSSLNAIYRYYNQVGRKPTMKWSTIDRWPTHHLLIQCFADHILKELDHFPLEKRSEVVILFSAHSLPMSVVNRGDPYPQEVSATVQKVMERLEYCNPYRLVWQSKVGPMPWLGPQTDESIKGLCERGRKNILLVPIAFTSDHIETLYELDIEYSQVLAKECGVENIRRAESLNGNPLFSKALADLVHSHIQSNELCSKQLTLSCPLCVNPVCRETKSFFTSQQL
Target,log2 fold change (erlotinib),log2 fold change [1],log2 fold change [2],log2 fold change [3],log2 fold change [4],log2 fold change [5],log2 fold change [6],log2 fold change [7],log2 fold change [8],log2 fold change (IRAK-1-4 Inhibitor I),log2 fold change (ibrutinib),log2 fold change [9],log2 fold change (ralimetinib),log2 fold change [10],log2 fold change [11],log2 fold change [12],log2 fold change [13],log2 fold change [14],log2 fold change [15],log2 fold change [16]
ESRRA (UniProt P11474),0.065,0.171,-0.037,0.06,-0.131,-0.033,-0.112,-0.018,0.2,0.029,-0.408 (active),0.045,0.043,-0.023,0,-0.007,-0.075,0.067,-0.009,0.089
"EEF1A1, A0A087WVQ9",0.029,-0.049,0.054,-0.069,-0.016,-0.035,-0.072,-0.019,-0.001,0.03,0.085,0.019,-0.006,0.019,-0.007,0.091,0,-0.023,-0.006,0.004
FLAD1 (UniProt Q8NFF5),0.001,-0.108,-0.047,-0.054,-0.035,0.012,0.045,-0.028,-0.027,0.001,-0.011,0.002,0.016,-0.014,-0.072,-0.004,-0.026,0.002,0.011,0.015
EIF2B4 (UniProt Q9UI10),0.066,-0.063,-0.027,-0.178,-0.02,-0.121,0.105,-0.009,0.07,0.118,-0.01,0.05,-0.033,-0.062,0.013,0.009,-0.109,-0.044,0.005,-0.038
FIGNL1 (UniProt Q6PIW4),-0.008,-0.019,-0.025,0.005,-0.011,-0.005,-0.015,0.035,0.006,0.008,0,0.063,0.04,0.022,-0.006,-0.067,0.008,-0.002,0.02,0.037
EMP3 (UniProt P54852),0.008,-0.015,0.018,0.017,0.004,0,0.007,-0.002,0.029,0.053,0.045,-0.012,0.088,-0.081,0,0.013,-0.003,0.041,-0.036,-0.01
FDX2 (UniProt Q6P4F2),-0.051,0.063,0.044,0.065,-0.009,-0.041,-0.054,-0.402,-0.17,0.05,0.056,-0.025,-0.047,-0.194,-0.039,0.01,-0.018,0.015,0.05,0.006
DUS2 (UniProt Q9NX74),0.006,0.007,0.017,0.057,0.027,0.021,0.033,-0.016,0.05,-0.004,0.071,-0.036,0.026,0.097,-0.003,-0.056,-0.029,-0.004,0.091,0.01
FAM83D (UniProt Q9H4H8),0.033,0.013,-0.049,0.006,0,-0.009,-0.003,-0.005,-0.004,0.019,0.028,0.031,0.041,-0.018,0.013,0.038,-0.098,-0.032,0.031,0.017
FXR2 (UniProt P51116),0.018,0.026,-0.01,-0.042,0.022,-0.029,-0.092,-0.085,0.003,-0.075,0.027,-0.008,0.028,0.004,0.026,0.024,0.004,-0.005,-0.018,0.011
FECH isoform 2 (UniProt P22830),0.101,0.062,-0.321,0.42,-0.014,0.354,0.673,0.183,-0.009,0.644,0.091,0.104,-0.034,0.504,0.327,-0.263,0.287,0.748,0.028,-1.11 (active)
FTL (UniProt P02792),-0.14,-0.599,-0.077,-0.027,-0.006,0.11,0.012,-0.063,-0.034,0.169,-0.026,-0.025,-0.146,-0.257,0.023,0.027,0.041,0.023,0.033,0.053
GGT7 (UniProt Q9UJ14),-0.04,0.07,0.021,-0.116,0.094,-0.059,0.018,0.026,-0.023,0.027,0.019,0.004,-0.07,-0.106,-0.05,0.003,-0.066,-0.032,0.035,0.017
ERBIN isoform 8 (UniProt Q96RT1),0,-0.002,-0.008,0.044,-0.032,-0.001,-0.034,0.007,0.023,-0.034,0.029,-0.011,-0.003,0.01,-0.003,-0.037,0.012,-0.007,0.019,-0.01
EP400 isoform 5 (UniProt Q96L91),0.045,0.01,-0.007,-0.023,-0.042,-0.003,-0.074,-0.027,-0.023,-0.005,-0.061,-0.018,0.02,-0.033,-0.027,0.047,-0.014,0.016,0.035,0.041
FYB1 isoform 3 (UniProt O15117),-0.019,-0.043,-0.003,-0.073,0.009,0.015,-0.025,-0.012,0.028,0.024,-0.008,-0.01,-0.022,-0.008,0.005,-0.017,-0.042,0.059,0.008,-0.013
